For eight compounds, Potency and outcome results are on record in PubChem BioAssay (Tox21).

A short description of test [1]: qHTS assay to identify small molecule agonists of the peroxisome proliferator-activated receptor delta (PPARd) signaling pathway - cell viability counter screen (AID 743211; active = well fitted curve in the direction sought with a large enough effect in the repeat runs; an effect the other way counts as inactive or inconclusive; also: nearly all actives have a fitted effect of over 55% in size; also: potency is read from the fitted curve at half-maximal effect). In short, it runs like this:
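PPARd-bla HEK293H cells (UAS-beta-lactamase reporter) were treated with compounds for 17 h at 37 C. Viability was then read in the same wells by CellTiter-Glo luminescence after 30 min at room temperature.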
(qHTS replaces the single test concentration by a dilution series.)

Test [2] has as its target Peroxisome proliferator-activated receptor delta (Homo sapiens) (UniProt Q03181). The test is described as follows: qHTS assay to identify small molecule agonists of the peroxisome proliferator-activated receptor delta (PPARd) signaling pathway (AID 743212). In a few lines:
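Read-out: beta-lactamase FRET fluorescence after 2 h room-temperature incubation with LiveBLAzer B/G substrate. Cells were HEK293H carrying a UAS-bla reporter for PPARd, treated at 37 C with DMSO-dissolved compounds.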

Test [3] is described as follows: qHTS assay to identify small molecule antagonists of the peroxisome proliferator-activated receptor delta (PPARd) signaling pathway - cell viability counter screen (AID 743213; active = well fitted curve in the direction sought with a large enough effect in the repeat runs; an effect the other way counts as inactive or inconclusive; also: nearly all actives have a fitted effect of over 50% in size). In short, it runs like this: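 Luminescence from CellTiter-Glo, added after the bla read and incubated 30 min at room temperature, gives viability of HEK293H PPARd-bla cells exposed to compounds for 17 h at 37 C with 300 nM L165041.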

The target in test [4] is Peroxisome proliferator-activated receptor delta (Homo sapiens) (UniProt Q03181). The test is described as follows: qHTS assay to identify small molecule antagonists of the peroxisome proliferator-activated receptor delta (PPARd) signaling pathway (AID 743215; active = well fitted inhibition curve with a large enough effect in the signal ratio in the repeat runs, not every such curve was filed as active; the % refers to the signal ratio;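 also: cells stimulated with agonist L165041 at 300 nM final during compound exposure; series mostly up to about 62 µM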). In a few lines:
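HEK293H GeneBLAzer PPARd UAS-bla reporter cells; cpd + L165041 300 nM final, 17 h 37 C; LiveBLAzer B/G FRET substrate 2 h RT; fluorescence intensity read-out. Antagonist mode.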

The target in test [5] is Bile acid receptor (Homo sapiens) (UniProt Q96RI1). The test is described as follows: qHTS assay to identify small molecule antagonists of the farnesoid-X-receptor (FXR) signaling pathway (AID 743217; active = well fitted inhibition curve with a large enough effect in the signal ratio in the repeat runs, not every such curve was filed as active; the % refers to the signal ratio). In short, it runs like this:
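Read-out: beta-lactamase FRET fluorescence (LiveBLAzer B/G substrate, 2 h, room temperature) in GeneBLAzer FXR-UAS-bla HEK 293T cells. Compounds were co-dosed with 50 uM chenodeoxycholic acid (final) and incubated 16 h at 37 °C.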

A short description of test [6]: qHTS assay to identify small molecule agonists of the farnesoid-X-receptor (FXR) signaling pathway - cell viability counter screen (AID 743218; active = well fitted curve in the direction sought with a large enough effect in the repeat runs; an effect the other way counts as inactive or inconclusive; also: nearly all actives have a fitted effect of over 45% in size; also: potency is read from the fitted curve at half-maximal effect). In short, it runs like this: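 Luminescence from CellTiter-Glo, read after 30 min at RT, reports viability of GeneBLAzer FXR-UAS-bla HEK 293T cells treated 16 h with compounds in the wells used for the beta-lactamase reporter.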

Test [7] has as its target Bile acid receptor (Homo sapiens) (UniProt Q96RI1). The test is described as follows: qHTS assay to identify small molecule agonists of the farnesoid-X-receptor (FXR) signaling pathway (AID 743220; active = well fitted activation curve with a large enough effect in the signal ratio in the repeat runs, not every such curve was filed as active; the % refers to the signal ratio). In a few lines:
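FXR-UAS-bla HEK 293T cells carrying a UAS-driven beta-lactamase reporter were plated for 5 h at 37C/5% CO2, then exposed to DMSO-dissolved Tox21 10K compounds for 16 h at 37C. A LiveBLAzer B/G FRET substrate was loaded for 2 h at room temperature before fluorescence reading.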

A short description of test [8]: qHTS assay to identify small molecule antagonists of the farnesoid-X-receptor (FXR) signaling pathway - cell viability counter screen (AID 743221; active = well fitted cell-killing curve with a large enough effect in the repeat runs, not every such curve was filed as active; also: nearly all actives have a fitted effect of over 50% in size). In a few lines:
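FXR-UAS-bla HEK 293T cells were treated with test compounds plus chenodeoxycholic acid (50 uM final) for 16 h at 37 C. Cell viability in the same wells was then read as CellTiter-Glo luminescence after 30 min at room temperature.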

The target in test [9] is Vitamin D3 receptor (Homo sapiens) (UniProt P11473). The test is described as follows: qHTS assay to identify small molecule agonists of the vitamin D receptor (VDR) signaling pathway (AID 743222). In short, it runs like this: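 Beta-lactamase reporter readout (LiveBLAzer B/G FRET, 2 h RT) in VDR-bla cells after 16 h compound treatment at 37C, 5% CO2; cells pre-incubated 4 h before pin transfer of DMSO solutions.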
Vitamin D3 receptor (Homo sapiens), sequence (P11473 whole entry, looked up): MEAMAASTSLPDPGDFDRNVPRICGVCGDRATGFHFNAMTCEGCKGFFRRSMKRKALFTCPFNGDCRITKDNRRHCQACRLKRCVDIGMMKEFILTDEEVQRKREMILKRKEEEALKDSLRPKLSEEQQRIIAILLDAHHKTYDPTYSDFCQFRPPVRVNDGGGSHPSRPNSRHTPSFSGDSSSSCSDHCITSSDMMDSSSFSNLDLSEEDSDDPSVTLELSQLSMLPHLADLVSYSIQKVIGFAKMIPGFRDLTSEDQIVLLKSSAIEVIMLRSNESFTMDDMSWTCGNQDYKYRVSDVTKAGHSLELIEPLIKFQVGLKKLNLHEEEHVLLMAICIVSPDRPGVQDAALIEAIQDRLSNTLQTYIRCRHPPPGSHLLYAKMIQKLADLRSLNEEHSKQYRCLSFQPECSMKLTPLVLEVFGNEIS

For test [10] the target is unchanged. The experiment in a line: qHTS assay to identify small molecule antagonists of the vitamin D receptor (VDR) signaling pathway (AID 743223; active = well fitted inhibition curve with a large enough effect in the signal ratio in the repeat runs, not every such curve was filed as active; the % refers to the signal ratio). In short, it runs like this:
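VDR-bla cells were plated, incubated 4 h at 37C, then given compound and 1alpha,25-dihydroxyvitamin D3 (3 nM final). After 16 h at 37C, LiveBLAzer B/G FRET substrate was added for 2 h at room temperature and fluorescence read.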

Test [11] can be described thus: qHTS assay to identify small molecule agonists of the vitamin D receptor (VDR) signaling pathway - cell viability counter screen (AID 743224; active = well fitted curve in the direction sought with a large enough effect in the repeat runs; an effect the other way counts as inactive or inconclusive; also: series mostly up to about 63 µM; nearly all actives have a fitted effect of over 50% in size). In short, it runs like this:
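Cytotoxicity counter screen: VDR-bla cells, 16 h compound exposure at 37C, 5% CO2; CellTiter-Glo luminescence, 30 min RT, same wells as bla read.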

Test [12] in a line: qHTS assay to identify small molecule antagonists of the vitamin D receptor (VDR) signaling pathway - cell viability counter screen (AID 743225; active = well fitted curve in the direction sought with a large enough effect in the repeat runs; an effect the other way counts as inactive or inconclusive; also: nearly all actives have a fitted effect of over 50% in size). In short, it runs like this:
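VDR-bla HEK 293T cells, 4 h pre-incubation at 37C, then compound plus 1-alpha,25-dihydroxyvitamin D3 (3 nM final) for 16 h. After the beta-lactamase FRET read, CellTiter-Glo was added to the same wells; luminescence after 30 min at room temperature.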

The nature of test [13]: qHTS assay to identify small molecule agonists of the NFkB signaling pathway - cell viability counter screen (AID 1159515). Also: series mostly up to about 61 µM; nearly all actives have a fitted effect of over 55% in size. In a few lines: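 ME-180 NFkB-bla cells, 2,000/well; overnight attach; compound 5 hr, 37 C/5% CO2; LiveBLAzer substrate 1.5 hr RT; then CellTiter-Glo in same wells, 30 min RT, luminescence read.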
Test [14] can be described thus: qHTS assay to identify small molecule agonists of the endoplasmic reticulum stress response signaling pathway (AID 1159516; active = well fitted activation curve with a large enough effect in the signal ratio in the repeat runs, not every such curve was filed as active; the % refers to the signal ratio). In a few lines: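 HeLa ESRE-bla reporter line; cpd 5 h, 37 C/5% CO2; LiveBLAzer B/G FRET substrate 2 h RT; ex 405, em 460/530 nm.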
Test [15] can be described thus: qHTS assay to identify small molecule agonists of the endoplasmic reticulum stress response signaling pathway - cell viability counter screen (AID 1159517). In a few lines: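 Steps: seed 1,500 ESRE-bla HeLa cells per well; incubate overnight at 37 C, 5% CO2; add compounds in DMSO for 5 hr; run FRET substrate 2 hr RT; add CellTiter-Glo, wait 30 min, read luminescence.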

Test [16] in a line: qHTS assay to identify small molecule antagonists of the retinoid-related orphan receptor gamma (ROR-gamma) signaling pathway - cell viability counter screen (AID 1159520; active = well fitted curve in the direction sought with a large enough effect in the repeat runs; an effect the other way counts as inactive or inconclusive; also: nearly all actives have a fitted effect of over 50% in size). In short, it runs like this: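 Tet-on ROR gamma CHO cells were given compounds for 2 hr, then doxycycline hyclate at 1 uM final, and incubated 16 hr at 37 C. Viability was measured as ATP content by CellTiter-Glo luminescence.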

Test [17] has as its target Nuclear receptor ROR-gamma (Homo sapiens) (UniProt P51449). The test is described as follows: qHTS assay to identify small molecule antagonists of the retinoid-related orphan receptor gamma (ROR-gamma) signaling pathway (AID 1159521; active = well fitted curve in the direction sought with a large enough effect in the repeat runs; an effect the other way counts as inactive or inconclusive). In a few lines: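 Tet-on RORγ CHO cells carrying a ROR response element–luciferase reporter were pretreated with compounds for 2 h, then induced with 1 uM (final) doxycycline hyclate for 16 h at 37 C. Antagonism was read as decreased ONE-Glo luminescence.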

A short description of test [18]: qHTS assay to identify small molecule agonists of the AP-1 signaling pathway - cell viability counter screen (AID 1159525). Also: nearly all actives have a fitted effect of over 55% in size. In short, it runs like this:
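Same-well cytotoxicity counter screen of the Tox21 10K library in ME-180 cells. The readout is ATP-dependent luminescence after 5 h compound treatment. Data are normalised to DMSO and tetra n-octyl ammonium bromide controls.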

A short description of test [19]: qHTS assay to identify small molecule agonists of the AP-1 signaling pathway (AID 1159526).
Test [20] addresses Retinoic acid receptor RXR-alpha (Homo sapiens) (UniProt P19793). The test is described as follows: qHTS assay to identify small molecule agonists of the RXR signaling pathway (AID 1159527). Also: nearly all actives have a fitted effect of over 35% in size. In a few lines:
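GeneBLAzer RXR-alpha-UAS-bla HEK 293T cells in medium with 2% charcoal-stripped FBS, pre-incubated 5 hr at 37 C, then exposed to compounds 16 hr. Beta-lactamase reporter read by FRET substrate, 2 hr room temperature, 460/530 nm emission.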

Results filed as inconclusive are left out. The source made the active and inactive calls. Unless noted, calls follow the shape of the full dose curve.

Bile acid receptor (Homo sapiens), sequence (Q96RI1 whole entry, looked up): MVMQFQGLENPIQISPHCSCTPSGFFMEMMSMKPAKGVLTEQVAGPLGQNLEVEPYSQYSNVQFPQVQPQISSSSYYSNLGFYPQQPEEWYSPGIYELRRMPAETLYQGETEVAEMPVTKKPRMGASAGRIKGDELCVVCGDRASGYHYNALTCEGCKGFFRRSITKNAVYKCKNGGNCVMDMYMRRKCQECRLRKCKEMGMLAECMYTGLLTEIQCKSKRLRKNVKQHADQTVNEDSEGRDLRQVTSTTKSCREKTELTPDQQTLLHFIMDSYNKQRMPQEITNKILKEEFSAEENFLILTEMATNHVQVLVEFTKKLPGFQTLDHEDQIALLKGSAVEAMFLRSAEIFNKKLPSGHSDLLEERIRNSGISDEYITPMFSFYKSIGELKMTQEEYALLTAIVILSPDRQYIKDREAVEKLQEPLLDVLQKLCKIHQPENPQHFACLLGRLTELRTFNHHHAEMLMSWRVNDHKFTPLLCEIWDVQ
Retinoic acid receptor RXR-alpha (Homo sapiens), sequence (P19793 whole entry, looked up): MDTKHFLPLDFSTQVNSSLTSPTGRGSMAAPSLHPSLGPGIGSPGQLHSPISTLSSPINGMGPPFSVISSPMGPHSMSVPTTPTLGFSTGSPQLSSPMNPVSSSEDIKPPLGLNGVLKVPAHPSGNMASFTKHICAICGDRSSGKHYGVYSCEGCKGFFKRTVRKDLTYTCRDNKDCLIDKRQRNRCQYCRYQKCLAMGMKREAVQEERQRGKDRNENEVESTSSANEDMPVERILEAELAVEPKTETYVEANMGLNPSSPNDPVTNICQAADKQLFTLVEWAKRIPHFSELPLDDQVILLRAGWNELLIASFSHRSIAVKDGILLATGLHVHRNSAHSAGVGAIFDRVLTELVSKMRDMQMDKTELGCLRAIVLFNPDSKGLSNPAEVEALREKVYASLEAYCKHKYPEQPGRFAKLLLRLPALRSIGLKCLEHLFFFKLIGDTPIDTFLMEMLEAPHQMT
Peroxisome proliferator-activated receptor delta (Homo sapiens), sequence (Q03181 whole entry, looked up): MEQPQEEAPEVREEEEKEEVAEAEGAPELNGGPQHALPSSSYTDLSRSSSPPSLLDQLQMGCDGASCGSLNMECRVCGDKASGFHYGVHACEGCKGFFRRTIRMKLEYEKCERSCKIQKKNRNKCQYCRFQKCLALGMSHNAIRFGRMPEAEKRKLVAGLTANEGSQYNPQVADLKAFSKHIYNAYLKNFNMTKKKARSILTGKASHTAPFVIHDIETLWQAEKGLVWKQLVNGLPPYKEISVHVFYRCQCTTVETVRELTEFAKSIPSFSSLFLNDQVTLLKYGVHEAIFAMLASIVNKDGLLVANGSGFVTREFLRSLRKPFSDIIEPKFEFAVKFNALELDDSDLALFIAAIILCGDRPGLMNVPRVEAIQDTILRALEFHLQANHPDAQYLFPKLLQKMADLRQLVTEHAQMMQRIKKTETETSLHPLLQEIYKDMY

In the case of `COC1CC(=C(c2cccs2)c2cccs2)C[N+](C)(C)C1` (stereo unspecified), the Potency result in [1], in test [3], in test [4], in test [5], in test [6] and in [8] was “inactive” in each case. In addition, the Potency result in [10], in test [11], in [12], in test [13], in [14] and in test [15] was “inactive” throughout. In addition, the Potency entry in test [16], in [17], in [18], in test [19] and in test [20] was “inactive” throughout. For the same compound, the call in test [2], in test [7] and in [9] was inactive.

For the compound `Nc1cc(Cl)cc(C(=O)O)c1Cl`, the Potency entry in test [1], in test [3], in test [6], in test [10], in test [11] and in [12] was “inactive” in each case. Further, the Potency entry in test [13], in [14], in [15], in test [16], in test [17] and in test [18] was “inactive” in each case. The Potency entry in test [19] and in [20] was “inactive” in each case. For the same compound, the compound was classed as inactive in test [2] and in [9].

As to `COc1cc(C[C@@H](C)N)c(OC)cc1Br`, the Potency in test [1] was 62.8 µM (active); in test [6], 31.5 µM (active). For the same compound, the Potency result in test [11], in test [12], in [13], in test [14], in test [15] and in test [16] was “inactive” throughout. Moreover, the Potency entry in [17], in test [18], in test [19] and in test [20] was “inactive” each time.

In the case of `O=C(NCNC(=O)NC1C(=O)NC(=O)N1CO)NC1C(=O)NC(=O)N1CO` (stereo unspecified), the Potency entry in [1], in [3], in test [5], in test [6], in test [11] and in test [12] was “inactive” throughout. For the same compound, the Potency result in test [13], in [14], in [15], in test [16], in test [17] and in test [18] was “inactive” each time. Besides, the Potency entry in test [19] and in test [20] was “inactive” each time. The result in [2] and in test [7] was inactive.

`C[C@H]1[C@@H]2Cc3ccc(O)cc3[C@@]1(C)CCN2C`: the Potency result in test [1], in test [3], in [5], in test [6], in test [11] and in [13] was “inactive” throughout. The Potency result in test [14], in [15], in test [16], in [17], in test [18] and in [19] was “inactive” in each case. For the same compound, the Potency entry in test [20] is “inactive”. Moreover, the outcome in test [2], in [7] and in test [9] was inactive.

Consider `CC(C)CCON=O`, for which the Potency entry in [1], in test [3], in test [6], in test [8], in test [11] and in test [13] was “inactive” each time. For the same compound, the Potency result in test [14], in [15], in test [16], in [17], in [18] and in test [19] was “inactive” each time. In addition, the Potency entry in test [20] is “inactive”. Also, the compound was called inactive in [2] and in test [9].

In the case of `C[N+]1(CCC(C(N)=O)(c2ccccc2)c2ccccc2)CCCCC1`, the Potency entry in test [1], in [4], in test [5], in test [6], in [12] and in test [13] was “inactive” in each case. The Potency result in test [14], in test [15], in test [16], in [17], in [18] and in test [19] was “inactive” throughout. In test [20], the Potency entry is “inactive”. Also, the compound was classed as inactive in [2] and in test [7].

Take `CCCCCBr`: the Potency result in [1], in test [4], in [6], in test [8], in [10] and in test [11] was “inactive” in each case. In addition, the Potency entry in test [13], in test [14], in test [15], in [16], in [17] and in test [18] was “inactive” each time. Also, the Potency result in test [19] and in [20] was “inactive” throughout. In addition, the compound was classed as inactive in test [2] and in [9].
